According to PubChem BioAssay AID623911 (Vanderbilt High Throughput Screening Facility, 2012):
Screen size: about 2,100 compounds; about 770 (37%) were called active.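 How the source made its calls: active means by-eye trace score of 1 for enhancers or -1 for inhibitors, so actives lie on both sides (some results past the limit were not filed as active); inactive means score 0, or 3 fluorescent, or 4 baseline rise.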 This is one part of the list.

Target: G protein-activated inward rectifier potassium channel 2 (Homo sapiens) + G protein-activated inward rectifier potassium channel 1 (Homo sapiens) (UniProt P48051+P48549)
Experiment: GIRK1/2 thallium flux modulators, retest, confirmation, cell-based, HEK293 rmGlu8/hGIRK1/2, FluoZin-2 (AID 623911)
Conditions: HEK293 rmGlu8/hGIRK1/2, thallium flux FluoZin-2; actives lie on both sides; glutamate co-added at its EC20 level

Sequence of G protein-activated inward rectifier potassium channel 2 (Homo sapiens) + G protein-activated inward rectifier potassium channel 1 (Homo sapiens) (P48051 whole entry, looked up): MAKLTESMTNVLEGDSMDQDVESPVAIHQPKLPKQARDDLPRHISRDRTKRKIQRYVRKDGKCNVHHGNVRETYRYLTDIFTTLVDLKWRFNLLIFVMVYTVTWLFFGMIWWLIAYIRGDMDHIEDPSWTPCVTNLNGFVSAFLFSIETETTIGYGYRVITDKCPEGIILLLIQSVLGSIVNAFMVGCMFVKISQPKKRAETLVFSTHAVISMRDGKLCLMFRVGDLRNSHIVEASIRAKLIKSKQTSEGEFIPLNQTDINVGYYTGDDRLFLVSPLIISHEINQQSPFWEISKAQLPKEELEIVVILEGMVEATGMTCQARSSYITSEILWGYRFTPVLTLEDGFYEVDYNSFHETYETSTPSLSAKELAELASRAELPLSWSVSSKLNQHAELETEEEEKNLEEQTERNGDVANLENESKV
Sequence of G protein-activated inward rectifier potassium channel 2 (Homo sapiens) + G protein-activated inward rectifier potassium channel 1 (Homo sapiens) (P48549 whole entry, looked up): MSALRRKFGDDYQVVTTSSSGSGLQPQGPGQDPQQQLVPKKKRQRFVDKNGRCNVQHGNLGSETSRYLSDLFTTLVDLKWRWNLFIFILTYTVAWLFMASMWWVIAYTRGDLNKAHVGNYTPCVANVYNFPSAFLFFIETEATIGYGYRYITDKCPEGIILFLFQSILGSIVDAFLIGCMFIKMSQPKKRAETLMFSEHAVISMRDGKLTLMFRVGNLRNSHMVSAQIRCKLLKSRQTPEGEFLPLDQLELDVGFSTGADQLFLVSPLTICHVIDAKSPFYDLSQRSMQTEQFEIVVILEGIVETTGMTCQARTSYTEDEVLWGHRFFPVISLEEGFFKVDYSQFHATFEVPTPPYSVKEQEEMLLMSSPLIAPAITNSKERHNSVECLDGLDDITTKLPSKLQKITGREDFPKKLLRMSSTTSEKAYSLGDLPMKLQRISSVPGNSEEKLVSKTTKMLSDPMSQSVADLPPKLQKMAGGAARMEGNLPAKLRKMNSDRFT

Row | SMILES | manual score
1 | O=C(NN=C(Cc1ccccc1)Cc1ccccc1)c1ccc(F)cc1 | 1 (active)
2 | FC(F)(F)c1cccc(NC(=S)NC2CCCC2)c1 | 1 (active)
3 | CCC/C(=N/NC(=O)c1cccc(Cl)c1)c1ccccc1 | 0 (inactive)
4 | CCCn1c(=N)n(CCOc2ccc(OC)cc2)c2ccccc21 | -1 (active)
5 | S=C(Nc1ccc(Cl)cc1)c1nc2ccccc2[nH]1 | 1 (active)
6 | CCN(CC)CCCn1c(=S)[nH]c2cc(Cl)ccc2c1=O | 0 (inactive)
7 | COc1ccc(-c2c3c([nH]c(=S)c2C#N)CCC3)cc1 | 0 (inactive)
8 | CC1(c2ccccc2)CC(C)(C)N2C(=O)/C(=C3\SC(=S)NC3=O)c3cccc1c32 (stereo not drawn) | 0 (inactive)
9 | O=C(c1cc2nc(-c3ccccc3)cc(-c3ccccc3)n2n1)N1CCN(C(=O)c2ccco2)CC1 | 0 (inactive)
10 | CCCCn1c(SCC(=O)Nc2ccc(OC)cc2)nc2ccc(N3CCOCC3)cc2c1=O | 0 (inactive)
11 | CCC(C(=O)OCC(=O)Nc1ccc(Cl)c(S(=O)(=O)N(C)C)c1)c1ccccc1 (stereo not drawn) | 1 (active)
12 | Cc1ccc(/C=N/n2c(COc3ccccc3)n[nH]c2=S)s1 | 0 (inactive)
13 | CCOC(=O)C1=C(C)NC(=O)NC1c1ccc(Br)o1 (stereo not drawn) | 0 (inactive)
14 | Cc1ccccc1OCC(=O)NNC(=S)NC(=O)c1ccco1 | 1 (active)
15 | CC(/C=N/n1c(COc2ccccc2)n[nH]c1=S)=C\c1ccccc1 | 0 (inactive)
16 | Cc1c(C2Nc3ccccc3NC3=C2C(=O)CC(C)(C)C3)cnn1C (stereo not drawn) | 0 (inactive)
17 | Cc1nn2c(NCCCN(C)C)c3c(nc2c1-c1ccccc1)CCC3 | -1 (active)
18 | CC(C)Cn1c2c(c(O)c(C(=O)Nc3ncccc3O)c1=O)CCCC2 | 0 (inactive)
19 | Cc1nn(-c2ccccc2)c(OC(=O)c2cccs2)c1S(=O)(=O)c1ccccc1 | 0 (inactive)
20 | O=c1cc(Cn2ccnc2)c2cc3c(cc2o1)CCC3 | 0 (inactive)
21 | O=C(COc1ccccc1Cl)NC(=S)N1CCc2ccccc21 | 1 (active)
22 | CN(C(=O)c1cccnc1)c1nnc(-c2cnccn2)s1 | 0 (inactive)
23 | CCc1cccc(NC(=O)CCSCCC(=O)Nc2cccc(CC)c2)c1 | 0 (inactive)

Row | SMILES | manual score
24 | Cc1oc(-c2ccccc2F)nc1CS(=O)(=O)CC(=O)NCCN(C)C1CCCCC1 | -1 (active)
25 | CC(C)C1Cc2c(sc3[nH]c(=S)n(Cc4ccccc4)c(=O)c23)CO1 (stereo not drawn) | 1 (active)
26 | COc1ccc(C(=O)Nc2ccccc2)cc1S(=O)(=O)Nc1cc(C)on1 | 0 (inactive)
27 | Cc1cccc(OCC(=O)NC(=S)Nc2ccccc2N2CCOCC2)c1 | 0 (inactive)
28 | CCN(c1ccccc1)S(=O)(=O)c1ccc(NC(=S)NC(=O)c2ccc(Br)o2)cc1 | 1 (active)
29 | c1ccc(-c2nnc3n2NC(c2ccc4c(c2)OCO4)S3)cc1 (stereo not drawn) | 1 (active)
30 | COc1cccc(NC(=O)NC2(C(F)(F)F)Oc3ccccc3O2)c1 | 0 (inactive)
31 | Cc1nc2ccccn2c1-c1csc(NCc2ccco2)n1 | -1 (active)
32 | COC(=O)c1ccccc1NC(=S)NC(NC(=O)c1ccco1)C(Cl)(Cl)Cl (stereo not drawn) | 0 (inactive)
33 | COc1cccc(NC(=O)Cn2cc(C#N)c3ccccc32)c1 | 1 (active)
34 | Cc1cc(N2CCC(C)CC2)n2ncc(-c3ccccc3)c2n1 | 0 (inactive)
35 | CCOc1cccc(C(=O)NC(=S)Nc2ccccc2)c1 | 0 (inactive)
36 | O=C1NC(=S)SC1=C1CCCCCC1 | 1 (active)
37 | CCc1cc2c(=O)n(CC)c(SC(C)C(=O)Nc3c(C)n(C)n(-c4ccccc4)c3=O)nc2s1 (stereo not drawn) | 0 (inactive)
38 | COC(=O)c1cccc(NC(=S)Nc2cccc(Cl)c2Cl)c1 | 0 (inactive)
39 | Cc1cccc(C)c1NC(=O)C(NC(=O)c1ccccn1)c1ccc([N+](=O)[O-])cc1 (stereo not drawn) | 0 (inactive)
40 | COc1ccccc1C(=O)N1c2ccccc2Sc2ccccc21 | -1 (active)
41 | CCN(CC)CCN1C(=O)c2oc3ccccc3c(=O)c2C1c1ccc(C)cc1 (stereo not drawn) | 0 (inactive)
42 | CC(C)Cn1cnc2c(c(-c3ccccc3)c(-c3ccccc3)n2Cc2ccco2)c1=N | -1 (active)
43 | COC(=O)[C@H]1CCCN1C(=O)Nc1cccc(Oc2c(F)c(F)c(F)c(F)c2F)c1 | 0 (inactive)
44 | O=C(Nc1ccc(F)c(F)c1)NC1CCCCC1 | 1 (active)
45 | O=C(c1ccc(-c2ccccc2)cc1)N1CCN(c2ncccn2)CC1 | 0 (inactive)
46 | COc1cc(NC(=O)CSc2nccc(C)n2)c(C)cc1[N+](=O)[O-] | 0 (inactive)

Row | SMILES | manual score
47 | O=C(COc1ccccc1)NC(=S)Nc1ccc2c3c(cccc13)CC2 | 0.5 (inactive)
48 | COC(=O)c1cc(CSc2nc3ccc(C)cc3[nH]2)oc1C | -1 (active)
49 | O=C(NC(=S)N1CCCc2ccccc21)c1ccccc1 | 1 (active)
50 | Cc1ccccc1OCC(=O)N/N=C/c1cccn1C | 1 (active)
51 | Nc1nnc(C(=O)c2ccccc2N)s1 | 0 (inactive)
52 | CCCn1cc(NC(=O)c2cc(-c3ccccc3)on2)cn1 | 1 (active)
53 | CCCCCCCC1CC(CSc2ncn[nH]2)OC1=O (stereo not drawn) | 0 (inactive)
54 | CC(=O)c1cccc(NC(=S)NC(=O)c2cccc(Cl)c2)c1 | 1 (active)
55 | O=c1c2ccc(Cl)cc2nc(-c2cccc(C(F)(F)F)c2)n1O | 1 (active)
56 | CCc1cccc(NC(=O)CSC2=NS(=O)(=O)c3ccccc32)c1 | 1 (active)
57 | COc1cccc2c1OC[C@@H](CO)[C@H]2N(C)C(=O)Nc1ccccc1 | 0 (inactive)
58 | C=COCCNC(=O)Nc1ccc(Cl)c(Cl)c1 | 0.5 (inactive)
59 | O=C1Nc2cc(S(=O)(=O)N3CCCC3)ccc2N2CCCC12 (stereo not drawn) | 0 (inactive)
60 | CC(=O)c1c(C)[nH]c(C(=O)COc2cc(C)cc(C)c2)c1C | 0 (inactive)
61 | Cc1c(C)[n+](=O)c2c(n1[O-])CCC2 | 0 (inactive)
62 | CCOc1ccc2nc(NC(=O)C(CC)Sc3nc(C)cc(=O)[nH]3)sc2c1 (stereo not drawn) | 0 (inactive)
63 | O=c1c2cccnc2[nH]c(=S)n1Cc1ccccc1 | 0 (inactive)
64 | CNC(=O)c1ccc2nc(NC(C)=O)sc2c1 | -0.5 (inactive)
65 | CCc1ccc(-c2nc(CN3CCC(C(=O)NCc4ccco4)CC3)c(C)o2)cc1 | -1 (active)
66 | CC12CCC(C(=O)N(CSC(=S)N/N=C\c3ccccc3Cl)C1=O)C2(C)C (stereo not drawn) | 0.5 (inactive)
67 | COc1ccc(OC)c(C(=O)c2coc3ccc(O)c(CN4CCOCC4)c23)c1 | -1 (active)
68 | Cc1cc(N2CCN(c3ccccc3)CC2)nc(NCc2ccccc2)n1 | 0 (inactive)
